Laboratory results: PubChem BioAssay (NCI)
About 83,000 compounds went through this panel and 20% of them were active in at least one assay; those are over-represented in the sample as a whole.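 Note: values are percent growth. 100 is the growth of untreated cells, values between 100 and 0 indicate rising inhibition; between -100 and 0 indicates cell death.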 Calls of active or inactive are those of the source. How the source made its calls: active means growth percent below 10; inactive means the rest.

Tests used:
Test in all cases: NCI-60 one-dose screen, 48 h (100 = growth as untreated, 0 = no growth, -100 = all killed)
Details in all cases: 10 µM unless noted
[1] = tested on: OVCAR-8 ovarian
[2] = tested on: OVCAR-5 ovarian
[3] = tested on: OVCAR-4 ovarian
[4] = tested on: SK-OV-3 ovarian
[5] = tested on: IGROV1 ovarian
[6] = tested on: HS 578T breast
[7] = tested on: NCI/ADR-RES ovarian
[8] = tested on: T-47D breast
[9] = tested on: BT-549 breast
[10] = tested on: MDA-MB-435 melanoma
[11] = tested on: SW-620 colon
[12] = tested on: MCF7 breast
[13] = tested on: HCT-116 colon
[14] = tested on: HCC-2998 colon
[15] = tested on: KM12 colon
[16] = tested on: OVCAR-3 ovarian
[17] = tested on: RPMI-8226 leukemia

Measured: growth

Cc1cc(=O)oc2cc(OC(=O)CN3CCN(C)CC3)ccc12
inactive: [1] 103% | [2] 101% | [3] 96.6% | [4] 107% | [5] 115% | [6] 97.9% | [7] 105% | [8] 102% | [9] 114% | [10] 100% | [11] 96.2% | [12] 93.1% | [13] 95.8% | [14] 108% | [15] 99.5%

Cc1oc2nc[nH]c(=O)c2c1C(=O)/C=C/c1ccc(Br)cc1
inactive: [2] 22.3% | [3] 36% | [4] 31.5% | [6] 24.3% | [10] 19.8%
active: [1] 7.33% | [5] 8.79% | [7] -30.5% | [8] 4.69% | [9] 2.55% | [11] 3.84% | [12] 9.43% | [13] -11.6% | [14] -33.9% | [15] -5.18%

O=C(CCCCCCSc1nc(-c2ccccc2)cc(-c2ccccc2)n1)NO
active: [7] 0.776% | [8] -11.1% | [11] 8.47%
inactive: [1] 27.6% | [2] 38.9% | [3] 59.1% | [4] 47.8% | [5] 36.9% | [16] 40% | [6] 43.1% | [9] 30.9% | [10] 17.3% | [12] 16.1% | [13] 11.6% | [14] 63.4% | [15] 50.7%

Fc1cc2c(cc1Cl)N(c1ncnc3ccc(-c4cnc5cnccn45)cc13)CC2
inactive: [17] 95.2% | [1] 91.4% | [2] 74.4% | [4] 94.2% | [6] 93.4% | [8] 74.9% | [9] 83.7% | [10] 101% | [11] 101% | [12] 75.8% | [13] 83.5% | [14] 90.6% | [15] 98.1%

O=C(Oc1cccc2ccccc12)Oc1cccc2ccccc12
inactive: [1] 107% | [2] 103% | [3] 113% | [4] 102% | [16] 79.4% | [6] 106% | [7] 103% | [8] 95.1% | [9] 98.9% | [10] 115% | [11] 110% | [12] 107% | [13] 107% | [14] 105% | [15] 97.3%

Nc1nc(Cl)cc(=O)n1Cc1ccccc1
inactive: [1] 92.1% | [2] 91% | [3] 97.1% | [4] 103% | [5] 115% | [16] 103% | [6] 135% | [7] 91.9% | [8] 83.4% | [10] 92.6% | [11] 105% | [12] 98.1% | [13] 95.2% | [14] 89.4% | [15] 101%

O=C(N/N=C/c1c(Cl)cccc1Cl)c1ccc(C(F)(F)F)nc1Nc1cccc(C(F)(F)F)c1
active: [16] -58% | [7] -4.2% | [8] -9.07% | [9] -5.79% | [11] 7.71% | [12] 1.97% | [13] -19.6% | [14] -29.2% | [15] 8.17%
inactive: [1] 18.7% | [2] 20.5% | [3] 13.1% | [4] 15% | [5] 12.4% | [6] 11.4% | [10] 24.2%

COc1cc(CCCO)c(OC)c(OC)c1OC
inactive: [1] 107% | [2] 103% | [3] 102% | [4] 107% | [5] 109% | [16] 111% | [6] 102% | [7] 104% | [8] 99.4% | [9] 107% | [10] 102% | [11] 105% | [12] 104% | [13] 106% | [14] 103% | [15] 105%

CCOC(=O)Nc1ccc(C(=O)/C=C/c2ccccc2)cc1
inactive: [1] 92.3% | [2] 102% | [3] 103% | [4] 110% | [16] 86.8% | [6] 93.6% | [7] 89% | [8] 84.3% | [9] 95.1% | [10] 44.6% | [11] 73.9% | [14] 34.4%
active: [5] -22.8% | [12] 0.358% | [13] 6.33% | [15] 8.51%

CC(=O)c1ccc(Nc2nc(C(C)=O)c(C)s2)cc1
inactive: [1] 102% | [2] 108% | [4] 101% | [5] 98.2% | [16] 99.9% | [6] 99.5% | [7] 105% | [8] 92.4% | [9] 105% | [10] 100% | [11] 96.2% | [12] 83.6% | [13] 104% | [14] 98.3% | [15] 98.5%
